{"source": "PubChem BioAssay AID1209", "about": "(Sanford-Burnham Center for Chemical Genomics, 2008)", "note": "The whole screen tested about 190,000 compounds, of which about 810 (0.43%) were called active. Cut-off read from the data, not from the text of the source: active = inhibition above about 50%; inactive = the rest. For the sample, actives were picked, then their nearest neighbours and some compounds at random.", "data": [{"target": "Mannose-6-phosphate isomerase (Homo sapiens) (UniProt P34949)", "sequence (P34949 whole entry, looked up)": "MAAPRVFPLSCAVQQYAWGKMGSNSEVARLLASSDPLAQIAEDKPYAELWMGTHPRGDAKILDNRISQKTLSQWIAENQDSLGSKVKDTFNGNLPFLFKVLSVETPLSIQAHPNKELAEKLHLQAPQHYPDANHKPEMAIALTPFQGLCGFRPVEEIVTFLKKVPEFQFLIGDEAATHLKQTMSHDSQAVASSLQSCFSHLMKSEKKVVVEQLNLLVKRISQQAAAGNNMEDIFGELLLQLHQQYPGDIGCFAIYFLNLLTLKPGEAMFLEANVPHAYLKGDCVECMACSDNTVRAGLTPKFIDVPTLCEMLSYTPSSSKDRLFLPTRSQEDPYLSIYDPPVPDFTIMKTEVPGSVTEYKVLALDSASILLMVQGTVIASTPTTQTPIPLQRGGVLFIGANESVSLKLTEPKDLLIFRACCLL", "test": "inhibitors of human PMI, primary screen, biochemical, fluorescence intensity, coupled assay (AID 1209);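 note: plate controls were DMSO vehicle for no effect and wells lacking substrate for full effect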", "settings": "purified PMI enzyme, at 20 µM, hits give high values", "values": [{"smiles": "COCCN(C(=O)Cn1nnc2ccccc21)C(C(=O)NC1CCCC1)c1ccc(OC)cc1OC", "note": "(stereo unspecified)", "inhibition": "-10.6% (inactive)"}, {"smiles": "C[C@@H]1O[C@@H](OC[C@H]2O[C@@H](Oc3c(-c4ccc(O)c(O)c4)oc4cc(O)cc(O)c4c3=O)[C@H](O)[C@@H](O)[C@@H]2O)[C@H](O)[C@H](O)[C@H]1O", "inhibition": "50.3% (active)"}, {"smiles": "O=C1c2ccccc2C(=O)N1CN(C(=O)c1ccccc1[N+](=O)[O-])c1ccc(F)cc1", "inhibition": "13.9% (inactive)"}, {"smiles": "Oc1ccc2ccccc2c1/C=N/n1cnnc1", "inhibition": "15.7% (inactive)"}, {"smiles": "COc1cc(CC(=O)OCC(=O)Nc2cc([N+](=O)[O-])ccc2F)cc(OC)c1OC", "inhibition": "2.7% (inactive)"}, {"smiles": "Cc1ccccc1NC(=O)C1c2cccc[n+]2CC(=O)N1c1c(C)cccc1C", "note": "(stereo unspecified)", "inhibition": "91.6% (active)"}, {"smiles": "CC(C)c1ccc(C(=O)CSc2ncn[nH]2)cc1", "inhibition": "83% (active)"}, {"smiles": "Cc1cccc(-n2nnc(C(=O)NCc3ccco3)c2N)c1", "inhibition": "-18.8% (inactive)"}, {"smiles": "COc1ccccc1N1CCN(C(=O)C2CCN(S(=O)(=O)N3CCOCC3)CC2)CC1", "inhibition": "-6.6% (inactive)"}, {"smiles": "CN(C)C(=O)CCSc1nnc(-c2ccncc2)o1", "inhibition": "-4.7% (inactive)"}, {"smiles": "COc1ccccc1/C=N/Nc1nncc2ccccc12", "inhibition": "2.9% (inactive)"}, {"smiles": "Cc1ccc(NC(=O)Nc2c(C)n(C)n(-c3ccccc3)c2=O)cc1C", "inhibition": "-4% (inactive)"}, {"smiles": "CCOC(=O)c1sc(NC(=O)CSc2nc(C)cc(C)n2)c(C#N)c1C", "inhibition": "4.2% (inactive)"}, {"smiles": "CC(=O)n1cc(C(C[N+](=O)[O-])SCCN)c2ccccc21", "note": "(stereo unspecified)", "inhibition": "6.6% (inactive)"}, {"smiles": "O=C(NNc1ccccn1)C(c1ccccc1)c1ccccc1", "inhibition": "50.2% (active)"}, {"smiles": "COc1ccc2sc(/C=C/c3ccccc3O)[n+](C)c2c1", "inhibition": "4.3% (inactive)"}, {"smiles": "Cc1ccc(/C=C2/SC(=S)N(CCCC(=O)Nc3ccc(O)cc3)C2=O)cc1", "inhibition": "22.7% (inactive)"}, {"smiles": "CCOC(=O)N1CCN(CCC(=O)c2ccc(OC)cc2)CC1", "inhibition": "0.1% (inactive)"}, {"smiles": "COc1cc(C(=O)ON=C2C(C)=CC(=O)C=C2C)cc(OC)c1OC", "inhibition": "59.4% (active)"}, {"smiles": "CCc1nc(N=Nc2c(O)[nH]c3ccccc23)c2c3c(sc2n1)CCC3", "inhibition": "-5.7% (inactive)"}, {"smiles": "CC1(C)CC(=S)Nc2ccccc2S1", "inhibition": "41.8% (inactive)"}, {"smiles": "Cc1ccc(C(=O)Nc2sc(C)c(C)c2C(=O)c2ccccc2)cc1", "inhibition": "50.2% (active)"}, {"smiles": "CN1CCN(Cc2cc(COCc3ccccc3)c3cccnc3c2O)CC1", "inhibition": "43.5% (inactive)"}, {"smiles": "COc1cc2c(cc1/C=C/C(=O)O)OC(C)C2", "note": "(stereo unspecified)", "inhibition": "9.4% (inactive)"}, {"smiles": "CCOC(=O)/C(C(=O)Nc1ccccc1Cl)=C1/NC(C)(C)Cc2ccccc21", "inhibition": "18.6% (inactive)"}, {"smiles": "Cc1ccc(C(=O)Nc2ccc(N3CCN(S(C)(=O)=O)CC3)cc2)cc1", "inhibition": "0.4% (inactive)"}, {"smiles": "Cc1cccc(NC(=O)C2CCN(S(=O)(=O)c3c(C)noc3/C=C/c3ccco3)CC2)n1", "inhibition": "-3.8% (inactive)"}, {"smiles": "O=S(=O)(NCCSCc1c(Cl)cccc1Cl)c1ccc2c(c1)OCCO2", "inhibition": "2.4% (inactive)"}, {"smiles": "C/C(=C\\C(=O)Nc1nccs1)c1ccccc1", "inhibition": "9.8% (inactive)"}, {"smiles": "COc1cnn(C(C)(C)C)c(=O)c1Cl", "inhibition": "-0.3% (inactive)"}, {"smiles": "CC(C(=O)N1CCCCC1)n1sc2ccccc2c1=O", "note": "(stereo unspecified)", "inhibition": "-2.6% (inactive)"}, {"smiles": "c1ccc(-c2nnc3sc(CN4CCC5(CC4)OCCO5)cn23)cc1", "inhibition": "10.9% (inactive)"}, {"smiles": "COc1cc(N=c2ssnc2Cl)c(OC)cc1Cl", "inhibition": "98.9% (active)"}, {"smiles": "C/C(=N\\Nc1nc(N2CCOCC2)nc(N2CCOCC2)n1)c1cccc([N+](=O)[O-])c1", "inhibition": "-11.8% (inactive)"}, {"smiles": "Cc1c(Br)c(C(=O)NCc2cc3cc(Cl)ccc3[nH]2)nn1C", "inhibition": "5.7% (inactive)"}, {"smiles": "COc1ccc(/C=C(/NC(=O)c2ccccc2)C(=O)N/N=C/c2ccncc2)c(OC)c1", "inhibition": "18.6% (inactive)"}, {"smiles": "O=C(Cn1cncn1)NCCCc1ccccc1", "inhibition": "4.2% (inactive)"}, {"smiles": "COc1ccc(C(=O)Nc2nc3c(s2)Cc2cc(OC)ccc2-3)cc1", "inhibition": "-2.4% (inactive)"}, {"smiles": "Cc1cc2c(C)cc(=O)oc2c2c1NCCC2", "inhibition": "25.3% (inactive)"}, {"smiles": "C=CCn1c(=S)[nH]c2ccccc2c1=O", "inhibition": "1.8% (inactive)"}, {"smiles": "NC(=O)C1CCN(C(=S)c2ccc(-c3ccc(Br)cc3)o2)CC1", "inhibition": "-10% (inactive)"}, {"smiles": "COc1ccc(NC(=S)Nc2ccc3snnc3c2)cc1", "inhibition": "25% (inactive)"}, {"smiles": "CO[C@H]1C=CO[C@@]2(C)Oc3c(C)c(O)c4c(O)c(c5c(nc6cc(C)ccn65)c4c3C2=O)NC(=O)C(C)=CC=C[C@H](C)[C@H](O)[C@@H](C)[C@@H](O)[C@@H](C)[C@H](OC(C)=O)[C@@H]1C", "inhibition": "13.9% (inactive)"}, {"smiles": "O=C(CSc1nnc2ccccn12)NNC(=O)c1ccccc1", "inhibition": "-2.1% (inactive)"}, {"smiles": "Cc1ccc2sc(C)[n+](CCCS(=O)(=O)[O-])c2c1", "inhibition": "-3% (inactive)"}, {"smiles": "Cc1ccc(/C=N\\NC(=O)C2COc3cc4ccccc4cc3O2)o1", "note": "(stereo unspecified)", "inhibition": "5% (inactive)"}, {"smiles": "CCn1c(C)nc2cc(C(=O)N/N=C/c3ccccc3C)ccc21", "inhibition": "-4.6% (inactive)"}, {"smiles": "COc1cccc(N(C(=O)Cn2nnc3ccccc32)C(C(=O)NCc2ccco2)c2cccnc2)c1", "note": "(stereo unspecified)", "inhibition": "1.5% (inactive)"}, {"smiles": "CC1CC(C)(C)NC(=S)N1CCCC(=O)N1CCN(c2ccccc2F)CC1", "note": "(stereo unspecified)", "inhibition": "-3.8% (inactive)"}, {"smiles": "CN1CCN(c2ccc(NC(=O)c3ccc(-c4ccc(Br)cc4)o3)cc2)CC1", "inhibition": "-0.8% (inactive)"}, {"smiles": "CCSc1nnc(NC(=O)CC)s1", "inhibition": "0% (inactive)"}, {"smiles": "CC/C(C)=N\\N=C\\c1c(O)n(CC)c2cc(C3=NNC(=O)CC3)ccc12", "inhibition": "-47.5% (inactive)"}, {"smiles": "Cc1ccc2cc(C=O)c(Cl)nc2c1", "inhibition": "37.4% (inactive)"}, {"smiles": "CCn1c(SCC(=O)N/N=C/c2ccc(OC)c(OC)c2)nc2ccccc21", "inhibition": "8.4% (inactive)"}, {"smiles": "CCn1c(SCC(=O)NC2CCS(=O)(=O)C2)nnc1-c1ccccc1", "note": "(stereo unspecified)", "inhibition": "-4.5% (inactive)"}, {"smiles": "COc1ccc(C[C@H]2CN3C(=NC[C@@H]3C(C)C)N2CCNC(=O)CCC2CCCCC2)cc1", "inhibition": "7.4% (inactive)"}, {"smiles": "CCN(CC)c1ccc(/C=N/N=C(c2ccccc2)c2ccccc2)c(O)c1", "inhibition": "0.4% (inactive)"}, {"smiles": "COC(=O)c1c(-c2cccc(OC)c2)csc1N", "inhibition": "30% (inactive)"}, {"smiles": "CN=C(c1ccco1)n1c(=S)nc(-c2ccco2)n(C)c1=S", "inhibition": "51.4% (active)"}, {"smiles": "Oc1ccc(/C=N/Nc2ccc(C(F)(F)F)cn2)cc1", "inhibition": "-2.8% (inactive)"}, {"smiles": "Cc1ccc(N2C(=O)[C@@H]3[C@H](C2=O)C2c4ccccc4C=CN2[C@@H]3C(=O)c2ccco2)c(C)c1", "note": "(stereo partly specified)", "inhibition": "-31.4% (inactive)"}, {"smiles": "Cc1ccc(NC(=S)Nn2cnnc2)cc1", "inhibition": "61.8% (active)"}, {"smiles": "COc1cccc(CNc2ccc(N3CCCCC3)cc2)c1OC", "inhibition": "65.1% (active)"}, {"smiles": "CC(=O)c1[nH]c(C)c(C(C)=O)c1C", "inhibition": "11% (inactive)"}, {"smiles": "COc1ccc(S(=O)(=O)NC(CC(=O)NCCc2ccc(OC)c(OC)c2)C(C)C)cc1", "note": "(stereo unspecified)", "inhibition": "-5% (inactive)"}, {"smiles": "Oc1ccc(/C=N/Nc2cc(N3CCOCC3)nc(N3CCOCC3)n2)cc1O", "inhibition": "76.8% (active)"}, {"smiles": "O=C1CCCN2N=C(SCC(=O)N3N=C(c4ccc(Br)cc4)CC3c3ccc(F)cc3)SC2=N1", "note": "(stereo unspecified)", "inhibition": "22.3% (inactive)"}, {"smiles": "Cc1nn(-c2ccccn2)c2c1-c1nc(N)ncc1CC2", "inhibition": "4.1% (inactive)"}, {"smiles": "O=c1[nH]c2cc3c(cc2cc1CN(Cc1cccnc1)C(=S)NCc1ccco1)OCO3", "inhibition": "53.9% (active)"}, {"smiles": "CCc1sc(C(=O)Nc2ccsc2C(=O)OC)cc1Br", "inhibition": "-4.6% (inactive)"}, {"smiles": "Cc1ccc(N(C(C)C(=O)Nc2c(C)n(C)n(-c3ccccc3)c2=O)S(C)(=O)=O)cc1C", "note": "(stereo unspecified)", "inhibition": "-4.4% (inactive)"}, {"smiles": "CC1=C/C(=N\\OS(=O)(=O)c2ccccc2)C(C)=CC1=O", "inhibition": "106% (active)"}, {"smiles": "CN1CCc2nc3sc(C(=O)NCc4ccccc4)c(N)c3cc2C1", "inhibition": "-30.8% (inactive)"}, {"smiles": "O=C(CSc1nc(-c2ccccc2)nc2ccccc12)Nc1cccc(C(=O)O)c1", "inhibition": "20.6% (inactive)"}, {"smiles": "Cc1noc(C)c1C(=O)OCC(=O)NC1CC1", "inhibition": "1.3% (inactive)"}, {"smiles": "Cc1csc(NC(=O)c2cc(C)oc2C)n1", "inhibition": "-8.4% (inactive)"}, {"smiles": "COc1ccc(C(=O)Nc2ccc(Cl)c(S(=O)(=O)Nc3ccccc3OC)c2)cc1", "inhibition": "16.8% (inactive)"}, {"smiles": "CCc1ccc(/C=C/c2c[nH]c3ccccc23)[n+](CC)c1", "inhibition": "51.8% (active)"}, {"smiles": "CC(C)CN(CC(C)C)S(=O)(=O)N1CCC(C(=O)NCc2cccnc2)CC1", "inhibition": "55.2% (active)"}, {"smiles": "CCOc1ccc(OCCn2c(=S)[nH]c3c(N)ncnc32)cc1", "inhibition": "11% (inactive)"}, {"smiles": "CCOc1ccc(C2=Nn3c(nnc3-c3ccco3)SC2)cc1", "inhibition": "8.1% (inactive)"}, {"smiles": "c1cc2c3c(cccc3c1)C(N1CCCCCC1)=N2", "inhibition": "15.8% (inactive)"}, {"smiles": "CC(C)(C)c1ccc(C(=O)CSc2nc3ccccc3c(=O)[nH]2)cc1", "inhibition": "-6.3% (inactive)"}, {"smiles": "COc1ccc(-c2nn[nH]n2)cc1OC", "inhibition": "-5% (inactive)"}, {"smiles": "C=CCOC(=O)C1=C(C)NC(SCC(=O)NC(=O)OCC)=C(C#N)C1c1cccnc1", "note": "(stereo unspecified)", "inhibition": "-29.7% (inactive)"}, {"smiles": "CN(CCO)c1cc(N2CCC3(CC2)OCCO3)c2nonc2c1[N+](=O)[O-]", "inhibition": "6% (inactive)"}, {"smiles": "CC(C)c1ccc(C2CC(=O)N3CN(C)CSC3=C2C#N)cc1", "note": "(stereo unspecified)", "inhibition": "40.6% (inactive)"}, {"smiles": "Cc1nnsc1SC(C)C(=O)O", "note": "(stereo unspecified)", "inhibition": "64.6% (active)"}, {"smiles": "S=C(c1ccc(-c2cc(Cl)ccc2Cl)o1)N1CCOCC1", "inhibition": "11.6% (inactive)"}, {"smiles": "COc1ccc(C2=Nn3c(nnc3-c3ccco3)SC2)cc1", "inhibition": "-15.3% (inactive)"}, {"smiles": "COC(=O)C1Sc2[nH]c(=O)sc2C2c3ccccc3OC(=O)C12", "note": "(stereo unspecified)", "inhibition": "10.6% (inactive)"}, {"smiles": "O=C(Nc1nc(-c2ccncc2)cs1)C1COc2ccccc2O1", "note": "(stereo unspecified)", "inhibition": "61.7% (active)"}, {"smiles": "O=C(Oc1ccc(-c2cnc3ccccc3n2)cc1)c1ccco1", "inhibition": "0.2% (inactive)"}, {"smiles": "CC1=CC(C)(C)Nc2ccc(OC(=O)CN3C(=O)c4ccccc4C3=O)cc21", "inhibition": "16.6% (inactive)"}, {"smiles": "CC(Sc1sc(=S)sc1SC(C)C(=O)O)C(=O)O", "note": "(stereo unspecified)", "inhibition": "-15.4% (inactive)"}, {"smiles": "C/C(=N\\NC(=O)c1ccc([N+](=O)[O-])cc1)c1c(O)cc(C)oc1=O", "inhibition": "-40.7% (inactive)"}]}]}
